# Assay outcomes from PubChem.
# nsP2pro primary = Primary qHTS for inhibitors of NSP2Pro chikungunya virus (CHIKV). FRET peptide cleavage, nsP2pro, fluorescence 1 h. Polyprotein P1234 (Chikungunya virus (strain S27-African prototype)), Q8JUX6. AID 1964107, 2024. hit rate 1.1% among 31,000. Potency, µM (highest dose often 24.9 µM), for inactives: top-dose activity change, negative = inhibition, usual class: inhibitors; calls by dose curve; note: nearly all actives have a fitted effect of over 60% in size
#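 Recombinant nsP2pro (150 nM) was preincubated with compound 15 min at room temperature in 10 mM Tris-HCl pH 8.0, 0.01% Tween 20. Peptide 2 FRET substrate (2.5 uM) was then added and fluorescence read after 1 h. Seven-point series, up to 25 uM.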
# * marks the source's active call; other numbers are inactive results; i = inactive; [ ] = another dose, or the depositor's remark. Many of the other results were omitted from the sample, so hits are more common in it than they were. % is set by controls: 0 for no effect and ±100 for the full control effect; potency is the fitted concentration of half-maximal effect.
SMILES,nsP2pro primary
Cc1noc(C)c1S(=O)(=O)N1CC(c2noc(C3CCCN3C)n2)C1 (stereo not drawn),i
Cc1ccccc1CNC[C@H]1Cn2c(-c3ccccc3)cnc2CO1,i
CC1CC2OCC3(O)CCC(O)C(C14CC(c1ccoc1)OC4=O)C23CO (stereo not drawn),-21.2%
CS(=O)(=O)c1cccc(CNc2nc(Nc3ccc4c(c3)CCC(=O)N4)ncc2C(F)(F)F)c1,-0.5%
Cc1nnc(-c2cnn(C)c2N)n1CCc1cccs1,-9.8%
O=C(c1ccncc1)N1CCCC(CN2CCCC2)CC1 (stereo not drawn),-7.4%
CC(C)N[C@@H]1CCn2c(=O)[nH]c3cccc(c32)[C@H]1O,11.1µM*
Cc1c(P(=O)(c2ccccc2)c2ccccc2)c2ccccc2n1C,11.2µM*
COc1ccc(-n2c(-c3ccccc3F)nc3c(cnn3-c3ccc(C)cc3)c2=O)cc1,11.2µM*
Cc1ccc(NC(=O)CN2C(=O)N/C(=C\c3cccn3-c3cccc(-c4nn[nH]n4)c3)C2=O)cc1,i
O=C(CCc1cc2n(n1)CCCNC2)NC1CCCN(c2ncccn2)C1 (stereo not drawn),-0.6%
O=c1ccc2ccc(OCCCCN3CCN(c4cccc5sccc45)CC3)cc2[nH]1,11.2%
C=CC(=O)Nc1cccc(Nc2nc(Nc3ccccc3)ncc2C)c1,6.8%
Fc1ccc(C(c2nnc(-c3ccccc3)o2)N2CCN(c3cccc(Cl)c3)CC2)cc1 (stereo not drawn),51.9%
CC(=O)c1ccc(-n2c(CCC(=O)O)ccc2-c2cccs2)cc1,9.7%
Cc1ccccc1C(=O)Nc1ccc2c(c1)CCCN2C(=O)c1cccs1,41.3%
O=C(Nc1ccc(-c2nc3ccccc3[nH]2)cc1)c1ccc2ncsc2c1,11.2µM*
CCN(CC1CCCN(CCc2cccc(OC)c2)C1)C(=O)CSC (stereo not drawn),i
c1csc(CNc2ncnc3ccc(-c4ccc5c(c4)OCO5)cc23)n1,1.2%
CC[C@@H](CO)NC(=O)[C@@H]1C=C2c3cccc4[nH]cc(c34)C[C@H]2N(C)C1,-6.3%
COCCn1c(C)cnc1CCNS(=O)(=O)c1cc(OC)ccc1OC,1.1%
O=c1ccc(-c2cccs2)c2n1C[C@H]1C[C@@H]2CN(S(=O)(=O)c2ccccc2)C1,15.8µM*
COc1ccc(-c2nnc(SCC(=O)Nc3c(C)cccc3C)nc2-c2ccc(OC)cc2)cc1,-25.2%
NC1CCCCN(Cc2ccc(Cl)c(F)c2)C1 (stereo not drawn),2.0%
CC1=C2CC3C(CCC3(C)O)C(C)(O)CC2OC1=O (stereo not drawn),54.5%
SMILES,nsP2pro primary
CCOC(=O)c1ccoc1-c1ccc2ncnc(NCc3ccc(C)o3)c2c1,3.6%
O=C(N[C@H]1CCCc2c1cnn2-c1ccc(F)cc1F)c1ccccn1,i
O=C(c1ccoc1)N1CCC(Nc2cccn3ncnc23)CC1,-3.7%
COc1ccc(CNC(=O)C2CCN(Cc3ccccc3-c3ccccc3F)CC2)cc1,3.2%
C#CCOc1ccccc1CN1CCN(c2ncc(F)cn2)CC1,-0.1%
Fc1ccccc1CNCc1ccc(-c2ccnc3[nH]ccc23)cc1,73.2%
C[S+](=O)([O-])N1CC2(Cc3ccccc31)CN(C(=O)NC1CCCC1)C2,-12.8%
COc1cccc(C(=O)Nc2ccc(-c3ccc(OC)nn3)cc2)c1,-2.1%
Cc1ccc(-c2ccc(=O)n(CC(=O)N(C)CCc3ccco3)n2)cc1,-21.0%
CCOc1ccc(CCNC(C)=O)cc1OCC,i
O=C1COc2ccc(N3CCOCC3)nc2CN1Cc1ccc(F)cc1,11.2µM*
O=C1c2ccccc2NC(c2ccc(-c3ccc(Br)cc3)o2)N1O (stereo not drawn),12.6µM*
COc1ccc(-c2noc(CC(=O)O)c2-c2ccc(OC)cc2)cc1,-4.4%
CCC[C@@H](NC(=O)[C@@H]1[C@H]2CCC[C@@H]2CN1C(=O)[C@@H](NC(=O)[C@@H](NC(=O)c1cnccn1)C1CCCCC1)C(C)(C)C)C(=O)C(=O)NC1CC1,7.94µM*
C=C[C@H]1CN2CC[C@H]1C[C@@H]2CNC(=O)Nc1ccc(Br)cc1,4.6%[39.2 µM]
CN(C)C/C=C/C(=O)Nc1cccc(C(OCCN2CCCCC2)c2cc3nccc(C(=O)O)c3s2)c1 (stereo not drawn),-0.7%
CCN1C(=O)N(c2c(F)c(OC)cc(OC)c2F)Cc2cnc3[nH]c(CN4CCOCC4)cc3c21,-8.5%
Cc1ccc(-c2cc(C(=O)Nc3ccc(-c4nn[nH]n4)cc3)c3ccccc3n2)cc1C,i
CCOC(=O)c1cnn(-c2ccc(NC(=O)C(Cl)=C(Cl)Cl)cc2)c1C(F)(F)F,-0.9%
C[C@@H](Nc1ncnc2[nH]c(-c3ccc(O)cc3)cc12)c1ccccc1,44.1%
O=C(NCc1ccc(F)cc1)c1ccc2nnc(-c3cc[nH]c3)n2c1,-1.0%[39.2 µM]
